Reference: PubChem BioAssay (Tox21)
Where “and” joins values, the source holds several entries; their conditions need not be identical. Equal values may be shown once. Records with an inconclusive call do not appear. The source holds several records for some structures; these can differ, active in one and inactive in another. Calls of active or inactive are those of the source. Unless noted, calls follow the shape of the full dose curve.

Assays:
[1] = Nuclear factor erythroid 2-related factor 2/antioxidant responsive element (Nrf2/ARE) small molecule agonists: qHTS cell viability counter screen in human keratinocytes (AID 1919968; active = well fitted curve in the direction sought with a large enough effect in the repeat runs; an effect the other way counts as inactive or inconclusive; also: nearly all actives have a fitted effect of over 55% in size)
Summary of the method: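 Cells of the KeratinoSens line were plated at 1,500 per well and left for 5 h before compound transfer from DMSO stocks. After a 23 h incubation (37 C, 5% CO2), CellTiter-Fluor was added. Signal was taken as fluorescence intensity 1 h later.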

[2] = Nuclear factor erythroid 2-related factor 2/antioxidant responsive element (Nrf2/ARE) small molecule agonists: luciferase reporter gene qHTS assay in human keratinocytes (AID 1919969); also: nearly all actives have a fitted effect of over 35% in size; also: potency is read from the fitted curve at half-maximal effect
[3] = target: Gonadotropin-releasing hormone receptor (Homo sapiens) (UniProt P30968); assay: Human gonadotropin-releasing hormone receptor (GnRHR) small molecule agonists, calcium flux assay in GnRHR-HEK293 cells (AID 1920063); also: nearly all actives have a fitted effect of over 35% in size
Summary of the method: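 Compounds dissolved in DMSO are pin-transferred onto dye-loaded GnRHR-HEK293 cells, which were seeded 18 h before at 37 C/5% CO2. Calcium signal is read as fluorescence intensity at 1 s intervals for 3 min.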

[4] = target: KiSS-1 receptor (Homo sapiens) (UniProt Q969F8); assay: Human kisspeptin (KISS1R) small molecule agonists, calcium flux assay in KISS1R-HEK293 cells (AID 1920064; active = well fitted curve in the direction sought with a large enough effect in the repeat runs; an effect the other way counts as inactive or inconclusive)
Summary of the method: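 Cell line: HEK293, stable human KISS1R. Dye loading 1 h at 37 C after 18 h culture. Read: kinetic fluorescence, 480/540 nm, 3 min at 1 s intervals.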

[5] = G protein-coupled receptor (GPCR) small molecule agonists, calcium flux assay: HEK293 wild type cell line counter screen (AID 1920065)
Summary of the method: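 Tox21 10K compounds, 15 concentrations each in triplicate, pin-transferred in DMSO onto dye-loaded cells; kinetic read at 480/540 nm for 3 min, 1 s intervals.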

[6] = p53 small molecule agonists, cell-based qHTS assay with human liver microsomes (AID 1963577)
Summary of the method: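 Compounds act here after metabolic activation: human liver microsomes and NADPH, both at 0.5 mg/mL final, were co-added to p53RE-bla cells. Incubation ran 16 h at 37 C, followed by LiveBLAzer detection.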

[7] = p53 small molecule agonists, cell-based qHTS assay with rat liver microsomes (AID 1963578)
Summary of the method: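 Read-out is beta-lactamase reporter fluorescence (LiveBLAzer, 2 h, room temperature, dark) in p53RE-bla cells treated 16 h at 37 C with compound, rat liver microsomes and NADPH, both 0.5 mg/mL final.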

[8] = p53 small molecule agonists, cell-based qHTS assay with human liver microsomes: qHTS cell viability counter screen (AID 1963579); also: nearly all actives have a fitted effect of over 45% in size
Summary of the method: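 Cells carrying the p53 response-element beta-lactamase reporter are treated for 16 h at 37 C with test compounds in the presence of human liver microsomes and NADPH (both 0.5 mg/mL final); ATP-based CellTiter-Glo luminescence then reports viability.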

[9] = p53 small molecule agonists, cell-based qHTS assay with rat liver microsomes: qHTS cell viability counter screen (AID 1963580); also: nearly all actives have a fitted effect of over 45% in size
Summary of the method: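 Luminescent ATP readout (CellTiter-Glo, 30 min at room temperature) reports viability of p53RE-bla HCT-116 cells after 16 h at 37 C with test compounds under metabolic activation by rat liver microsomes and NADPH at 0.5 mg/mL final each.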

[10] = p53 small molecule agonists, cell-based qHTS assay: qHTS cell viability counter screen (AID 1963581); also: nearly all actives have a fitted effect of over 45% in size
Summary of the method: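 ATP content measured by luminescence in HCT-116 p53RE-bla cells treated 16 h at 37 C, same wells as the reporter screen.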

[11] = p53 small molecule agonists, cell-based qHTS assay (AID 1963582; active = well fitted activation curve with a large enough effect in the signal ratio in the repeat runs, not every such curve was filed as active; the % refers to the signal ratio)
Summary of the method: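 16 h compound exposure (37 C) of p53 response element–bla cells, preceded by 5 h recovery at 37 C/5% CO2; read-out via LiveBLAzer B/G FRET substrate, 2 h RT, fluorescence intensity.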

[12] = target: 5-hydroxytryptamine receptor 2A (Homo sapiens) (UniProt P28223); assay: 5-hydroxytryptamine receptor 2A (HTR2A) small molecule antagonists, cell-based qHTS assay (AID 1963586); also: nearly all actives have a fitted effect of over 45% in size; also: potency is read from the fitted curve at half-maximal effect
Summary of the method: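 CHO cells stably expressing human HTR2A were plated for 18 h at 37 C, then loaded with calcium dye for 1 h. Compounds were preincubated 5 min at room temperature before DOI (4 nM solution) was added. Kinetic fluorescence was read for 3 min.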

[13] = target: 5-hydroxytryptamine receptor 2A (Homo sapiens) (UniProt P28223); assay: 5-hydroxytryptamine receptor 2A (HTR2A) small molecule agonists, cell-based qHTS assay (AID 1963587); also: nearly all actives have a fitted effect of over 30% in size
Summary of the method: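 HTR2A-CHO cells, plated 18 h at 37 C/5% CO2, dye-loaded 1 h at 37 C; compounds in DMSO added by pin tool (agonist mode). Intracellular calcium flux read as kinetic fluorescence on FDSS over 2 min at 1 s intervals.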

[14] = target: Muscarinic acetylcholine receptor M1 (Homo sapiens) (UniProt P11229); assay: Cholinergic receptor muscarinic 1 (CHRM1) small molecule antagonists, cell-based qHTS assay (AID 1963588); also: nearly all actives have a fitted effect of over 40% in size
Summary of the method: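 Compounds were tested at 15 concentrations in three independent runs. Dye-loaded CHRM1-CHO cells were exposed 5 min at room temperature before stimulation by acetylcholine added at 50nM. Intracellular calcium was read kinetically on FDSS for 3 min.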

[15] = target: Muscarinic acetylcholine receptor M1 (Homo sapiens) (UniProt P11229); assay: Cholinergic receptor muscarinic 1 (CHRM1) small molecule agonists, cell-based qHTS assay (AID 1963589); also: nearly all actives have a fitted effect of over 35% in size
Summary of the method: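 Homogeneous fluorescence calcium flux, agonist mode. Human M1-expressing CHO cells; compound dosed at 15 concentrations, three independent runs; signal sampled every 1 sec.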

[16] = cAMP Responsive Elements (CRE) small molecule antagonists, cell-based qHTS assay (AID 1963591; active = well fitted inhibition curve with a large enough effect in the signal ratio in the repeat runs, not every such curve was filed as active; the % refers to the signal ratio)
Summary of the method: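 First, CRE-bla HEK293T cells settled 18 h at 37 C. Next, compound and 0.25 uM final NKH477 were applied for 3 h. Last, LiveBLAzer B/G substrate was loaded for 2 h at room temperature.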

[17] = target: Beta-2 adrenergic receptor (Homo sapiens) (UniProt P07550); assay: Adrenergic beta2 receptor (ADRB2) small molecule antagonists, cell-based qHTS assay (AID 1963592); also: series mostly up to about 92 µM; nearly all actives have a fitted effect of over 50% in size
Summary of the method: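 Assay format: CHO-ADRB2 cells, 18-20hr seeding at 37C/5% CO2, then compound plus 1nM isoproterenol agonist mix for 0.5hr RT. Homogeneous time-resolved fluorescence cAMP detection after 1hr, expressed as 665/615 nm ratio.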

[18] = target: D(2) dopamine receptor (Homo sapiens) (UniProt P14416); assay: Dopamine D2 receptor (DRD2) small molecule agonists, cell-based qHTS assay (AID 1963594); also: nearly all actives have a fitted effect of over 35% in size
Summary of the method: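 HEK293 cells stably expressing DRD2 were cultured 24 h at 37 C, then given Ro20-1724 (0.1 mM final) and compounds for 10 min at room temperature. NKH477 (200nM) was then added for 30 min. cAMP was read by HTRF.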

[19] = target: D(2) dopamine receptor (Homo sapiens) (UniProt P14416); assay: Dopamine D2 receptor (DRD2) small molecule antagonists, cell-based qHTS assay (AID 1963595; active = well fitted inhibition curve with a large enough effect in the signal ratio in the repeat runs, with a control signal flat; the % refers to the signal ratio)
Summary of the method: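 Cells were plated and grown for 24 h at 37 °C. Ro20-1724 (0.1 mM final) went in first, then compound for 10 min. NKH477 (200 nM) with quinpirole (12 nM) followed for 30 min at RT, then HTRF detection reagents for 1 h.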

[20] = cAMP Responsive Elements (CRE) small molecule agonists, cell-based qHTS assay (AID 1963590)
Summary of the method: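 HEK 293T cells stably bearing CRE-bla were plated at 2,000 cells per well and rested 18 h. Compounds, positive controls or DMSO were added for 3 h at 37 C. LiveBLAzer B/G substrate was then loaded for 2 h at room temperature.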

Measured: Potency

Sequence of Muscarinic acetylcholine receptor M1 (Homo sapiens) (P11229 whole entry, looked up): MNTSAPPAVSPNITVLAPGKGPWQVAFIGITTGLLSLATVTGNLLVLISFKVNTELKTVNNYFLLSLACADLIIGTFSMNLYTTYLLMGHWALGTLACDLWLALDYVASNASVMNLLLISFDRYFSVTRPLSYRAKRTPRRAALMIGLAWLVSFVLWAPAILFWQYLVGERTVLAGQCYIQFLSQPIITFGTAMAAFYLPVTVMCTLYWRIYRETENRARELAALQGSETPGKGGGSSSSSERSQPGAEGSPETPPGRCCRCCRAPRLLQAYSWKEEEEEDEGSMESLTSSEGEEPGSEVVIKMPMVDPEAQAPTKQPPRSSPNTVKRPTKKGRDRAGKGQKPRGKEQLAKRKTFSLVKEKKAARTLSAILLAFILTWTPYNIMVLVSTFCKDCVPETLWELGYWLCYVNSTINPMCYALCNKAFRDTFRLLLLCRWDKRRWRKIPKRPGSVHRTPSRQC
Sequence of Beta-2 adrenergic receptor (Homo sapiens) (P07550 whole entry, looked up): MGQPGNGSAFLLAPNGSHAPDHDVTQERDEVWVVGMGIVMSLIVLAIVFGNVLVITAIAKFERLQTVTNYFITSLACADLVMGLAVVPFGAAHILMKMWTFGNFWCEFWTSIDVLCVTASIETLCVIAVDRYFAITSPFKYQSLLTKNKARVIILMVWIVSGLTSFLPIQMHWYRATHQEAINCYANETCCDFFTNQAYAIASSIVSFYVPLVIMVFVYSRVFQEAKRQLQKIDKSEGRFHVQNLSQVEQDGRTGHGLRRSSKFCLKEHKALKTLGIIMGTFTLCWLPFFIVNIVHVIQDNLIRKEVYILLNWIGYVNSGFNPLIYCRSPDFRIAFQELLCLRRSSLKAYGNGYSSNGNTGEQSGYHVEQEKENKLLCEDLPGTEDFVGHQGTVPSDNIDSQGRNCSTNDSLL
Sequence of KiSS-1 receptor (Homo sapiens) (Q969F8 whole entry, looked up): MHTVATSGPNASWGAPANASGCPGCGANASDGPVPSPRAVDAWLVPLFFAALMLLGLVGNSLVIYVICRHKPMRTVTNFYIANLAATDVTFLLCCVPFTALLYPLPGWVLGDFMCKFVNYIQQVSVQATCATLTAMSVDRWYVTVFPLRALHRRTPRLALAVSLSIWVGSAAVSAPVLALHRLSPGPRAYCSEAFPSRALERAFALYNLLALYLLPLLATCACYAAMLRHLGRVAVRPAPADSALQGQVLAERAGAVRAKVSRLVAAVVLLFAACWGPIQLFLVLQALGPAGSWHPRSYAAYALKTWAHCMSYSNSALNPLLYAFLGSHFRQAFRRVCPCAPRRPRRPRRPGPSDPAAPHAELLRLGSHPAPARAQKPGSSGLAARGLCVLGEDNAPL
Sequence of 5-hydroxytryptamine receptor 2A (Homo sapiens) (P28223 whole entry, looked up): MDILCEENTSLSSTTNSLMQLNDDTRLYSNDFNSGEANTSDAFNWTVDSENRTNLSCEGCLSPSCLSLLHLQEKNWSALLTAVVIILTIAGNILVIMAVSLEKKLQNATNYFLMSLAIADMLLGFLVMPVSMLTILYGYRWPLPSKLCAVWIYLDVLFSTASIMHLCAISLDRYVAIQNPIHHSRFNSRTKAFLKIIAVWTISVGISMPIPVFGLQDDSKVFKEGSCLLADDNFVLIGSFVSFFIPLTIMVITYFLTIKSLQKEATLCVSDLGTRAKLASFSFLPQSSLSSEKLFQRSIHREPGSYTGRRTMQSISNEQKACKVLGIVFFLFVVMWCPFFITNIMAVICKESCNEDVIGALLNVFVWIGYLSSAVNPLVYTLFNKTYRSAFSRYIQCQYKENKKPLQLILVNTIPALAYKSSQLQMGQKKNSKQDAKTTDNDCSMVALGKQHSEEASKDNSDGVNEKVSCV
Sequence of D(2) dopamine receptor (Homo sapiens) (P14416 whole entry, looked up): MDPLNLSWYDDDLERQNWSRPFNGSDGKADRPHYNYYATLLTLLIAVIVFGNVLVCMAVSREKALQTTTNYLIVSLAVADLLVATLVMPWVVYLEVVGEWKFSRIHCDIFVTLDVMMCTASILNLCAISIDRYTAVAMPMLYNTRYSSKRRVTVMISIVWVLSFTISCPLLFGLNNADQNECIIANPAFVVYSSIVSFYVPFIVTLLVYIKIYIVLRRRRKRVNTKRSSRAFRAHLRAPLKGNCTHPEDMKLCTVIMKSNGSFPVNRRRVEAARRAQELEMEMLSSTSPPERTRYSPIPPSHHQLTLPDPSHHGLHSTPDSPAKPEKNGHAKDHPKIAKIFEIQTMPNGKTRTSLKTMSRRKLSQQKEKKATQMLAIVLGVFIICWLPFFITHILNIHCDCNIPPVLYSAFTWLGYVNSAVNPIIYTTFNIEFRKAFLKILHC
Sequence of Gonadotropin-releasing hormone receptor (Homo sapiens) (P30968 whole entry, looked up): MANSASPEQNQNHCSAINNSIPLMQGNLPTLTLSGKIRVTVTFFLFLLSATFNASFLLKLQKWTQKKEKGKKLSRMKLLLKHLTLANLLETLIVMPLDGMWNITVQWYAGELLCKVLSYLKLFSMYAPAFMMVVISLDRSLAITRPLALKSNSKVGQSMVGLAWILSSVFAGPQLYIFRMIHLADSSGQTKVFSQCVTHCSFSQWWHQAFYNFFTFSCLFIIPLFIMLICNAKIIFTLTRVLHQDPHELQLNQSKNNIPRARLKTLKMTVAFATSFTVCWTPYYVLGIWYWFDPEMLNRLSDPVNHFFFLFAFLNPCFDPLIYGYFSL

NC(=O)NS(=O)(=O)c1ccc(Cl)cc1
not listed: [20]
inactive: all other assays above

C#CC(C)(O)CC(C)C (stereo unspecified)
not listed: [16] | [18]
inactive: all other assays above

CCOC(=O)C(C)C(C)=O (stereo unspecified)
not listed: [17]
inactive: all other assays above

O=S(=O)(O)CC(O)CCl (stereo unspecified)
not listed: [16]
inactive: all other assays above

Cc1cccc(N)n1
not listed: [17]
inactive: all other assays above

CC(=O)c1cccc([N+](=O)[O-])c1
not listed: [15]
inactive: all other assays above

C=CC(=O)OCCN(CC)CC
not listed: [16] | [20]
inactive: all other assays above

CN(C)c1ccc(Cc2ccc(N(C)C)cc2)cc1
inactive and 34.4 µM (active): [2]
active: [12] 4.23 µM
not listed: [15]
inactive: all other assays above

CC1(C)[C@H](C(=O)OCc2cccc(Oc3ccccc3)c2)[C@@H]1C=C(Cl)Cl
not listed: [20]
inactive: all other assays above

CCCOC(C)=O
not listed: [20]
inactive: all other assays above

O=C(CCN1CCN(CCO)CC1)N1c2ccccc2Sc2ccc(C(F)(F)F)cc21
not listed: [15] | [18]
inactive: all other assays above

CCN(CC)S(=O)(=O)c1ccc(C(=O)O)cc1
not listed: [20]
inactive: all other assays above

Nc1cc(C(Cl)=C(Cl)Cl)c(S(N)(=O)=O)cc1S(N)(=O)=O
not listed: [16] | [20]
inactive: all other assays above

Cc1ccc(-c2ccccc2)cc1
not listed: [17] | [20]
inactive: all other assays above
